# Bioassay records from PubChem.
# Rows were chosen to be rich in hits. Some 4.3% of all compounds tested hit in one or more screens of this group.
# esBAF inh: SWI/SNF esBAF complex inhibition; reporter increase, % at 12.5 µM; mouse ES cells, Bmi1-luciferase knock-in reporter, 24 h; 100% = twice the neutral-well signal; 2% of 350,000 active; in the data active = activation above about 40%; inconclusive = no clear call, values can overlap the other calls;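 also: 0% = median of the plate's neutral control wells and 100% = double that signal; a rise in the Bmi1 reporter signal indicates esBAF inhibition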
# FGF22 binding: binders of recombinant human FGF22 by thermal shift; Q9HCT0; SYPRO orange fluorescence; percent of sucrose octasulfate shift, DMSO zero; activity (Tm shift, normalised), % at 9.99 µM; 1.5% of 340,000 active;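 active = mean Tm shift, scaled 0 neutral to 100 positive control, at about 1.3% or above, every replicate too, limit read from the data; inconclusive = no clear call, values can overlap the other calls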
# AF4-AF9 inh: inhibitors of human MLL-AF4/AF9 interaction. AlphaScreen, biotin-AF4 peptide binding to FLAG-AF9. inhibition, % at 10 µM. 0.47% of 350,000 active. AID 651704;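 active = every replicate reaching a set inhibition limit, whatever the replicate mean, cut at about 25% in these data; inconclusive = mean inhibition reaches that limit but some replicates miss it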;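 also: 0% = plate neutral control median and 100% = total signal loss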
# Target sequence (P42568 whole entry, looked up): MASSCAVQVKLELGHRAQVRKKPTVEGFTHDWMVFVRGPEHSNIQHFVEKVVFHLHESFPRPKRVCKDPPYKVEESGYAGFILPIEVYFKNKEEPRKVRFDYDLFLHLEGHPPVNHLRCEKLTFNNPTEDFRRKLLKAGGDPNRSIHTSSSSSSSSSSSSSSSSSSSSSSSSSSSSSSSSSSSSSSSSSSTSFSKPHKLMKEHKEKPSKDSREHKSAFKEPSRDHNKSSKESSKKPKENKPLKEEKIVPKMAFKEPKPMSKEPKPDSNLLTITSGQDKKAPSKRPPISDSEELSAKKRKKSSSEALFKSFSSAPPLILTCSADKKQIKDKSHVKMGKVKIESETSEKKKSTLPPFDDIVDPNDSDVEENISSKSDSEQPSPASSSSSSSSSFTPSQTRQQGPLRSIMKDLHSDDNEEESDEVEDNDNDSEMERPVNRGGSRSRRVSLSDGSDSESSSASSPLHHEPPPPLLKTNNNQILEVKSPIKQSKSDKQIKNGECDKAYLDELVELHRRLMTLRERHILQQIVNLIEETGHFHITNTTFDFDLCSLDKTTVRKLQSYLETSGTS
# MITF TRPM1 HTS: increases MITF-driven TRPM1 promoter luciferase signal. SK-MEL-5 TRPM1-promoter luciferase, 24 h; % of positive control, neutral wells = 0. activation, % at 12.5 µM. 0.75% of 300,000 active. AID 588334;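 active = mean activation of at least 80% with every replicate also reaching 80%; inconclusive = mean reaches 80% but some replicate falls short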;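 also: 0% = neutral control wells and 100% = parthenolide positive control wells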
# SMARCA2 act: activators of SMARCA2 function; activation, % at 9.1 µM; 1% of 370,000 active; AID 652017; MG213 cells, MMTV-luciferase reporter, dexamethasone, overnight; in the data active = activation above about 7.8%;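 also: 0% = vehicle wells and 100% = reference activator wells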
# Wnt act: activators of Wnt/beta-catenin signaling | Wnt/beta-catenin reporter cell assay, activator, plate reader | activation, % at 9.35 µM | 1.2% of 300,000 active | AID 743398; in the data active = activation above about 30%, passing the limit was not always enough; inconclusive = no clear call, values can overlap the other calls;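 also: 0% = neutral control wells and 100% = positive control wells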
# SMARCA2 conf: SMARCA2 activation, confirmation screen; shares compounds with SMARCA2 act; MG213 cells, MMTV-luciferase with dexamethasone, luminescence, overnight; MG213 cells expressing E1A, Rb sequestered; DMSO wells 0%, reference activator 100%; activation, % at 9.1 µM; 30% of 3,500 active;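 active = activation above its plate's cutoff, the mean activation of tested wells plus 3 SD, cut at about 7.9% in these data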
# GAL4-VP16 Luc: counter-screen for SMARCA2 activators: GAL4-VP16 luciferase reporter activation. shares compounds with SMARCA2 act. HEK293 GAL4-VP16 pG5luc reporter, luciferase luminescence; scaled: DMSO wells 0%, SAHA wells 100%. activation, % at 9.1 µM. 41% of 3,500 active;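 active = activation above the solvent-only control well mean plus 3 SD, averaged across control plates, cut at about 5.2% in these data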
# Numbers without * were called inactive; ? = inconclusive; . = not tested or not shown.
SMILES,esBAF inh,FGF22 binding,AF4-AF9 inh,MITF TRPM1 HTS,SMARCA2 act,Wnt act,SMARCA2 conf,GAL4-VP16 Luc
O=C(COC(=O)c1ccc(O)cc1)Nc1ccc2c(c1)OCCO2,?,0,-3,51,2,2,.,.
CCN(CC)CCNc1ccc(CO)c2oc3ccccc3c(=O)c12,11,0,3,.,4,3,.,.
O=C(Nc1nc(-c2ccccn2)cs1)C1COc2ccccc2O1 (stereo not drawn),9,0,-1,-15,-2,1,.,.
Cc1csc(SCC(=O)Nc2nc(-c3ccccc3)cs2)n1,15,.,.,-7,0,.,.,.
Cc1nn(-c2ccccc2)c(Cl)c1/C=N/Nc1ccc(Cl)c(C(=O)O)c1,.,.,.,-53,8.9*,8,9.4*,14*
COc1ccccc1NC(=O)N(C)C[C@H]1Oc2ncc(C#CCN(C)C)cc2C(=O)N([C@H](C)CO)C[C@@H]1C,-1,0,-6,.,.,.,.,.
C[C@@H]1CN([C@H](C)CO)C(=O)c2cc(NC(=O)Nc3ccccc3)ccc2O[C@@H]1CN(C)C,-5,0,-2,.,.,.,.,.
COC(=O)c1ccc(C(=O)OC)c(NC(=S)N2CCN(c3cccc(Cl)c3)CC2)c1,-4,.,.,7,11*,2,-6,-1
Cc1ccc(S(=O)(=O)N(C)C[C@H]2OCCCC[C@H](C)Oc3ccc(NC(=O)Cc4ccccc4)cc3C(=O)N([C@H](C)CO)C[C@H]2C)cc1,-4,.,-1,.,.,.,.,.
CC(=O)NCCC(=O)Nc1nc2ccc(Oc3ccccc3)cc2s1,22,0,-13,109*,11*,24,4,8.7*
O=C(/C=C/c1ccc(Cl)cc1)Nc1ccc(N2CCCCC2)cc1,-6,.,.,-5,-1,1,.,.
c1ccc2c(c1)C1=NCCN1c1ccccc1-2,.,0,0,.,24*,11,371*,4
O=C(N/N=C/c1ccco1)Nc1ccccc1,9,.,.,48,10*,38*,3,14*
C[C@H](CO)N1C[C@H](C)[C@@H](CN(C)C(=O)Nc2ccc(C(F)(F)F)cc2)OCCCC[C@H](C)Oc2ccc(NS(=O)(=O)c3cn(C)cn3)cc2C1=O,8,-1,2,.,.,.,.,.
COc1cccc(NC(=O)CSc2nc3ccccc3c(=O)n2Cc2cccs2)c1,.,.,.,7,8.9*,.,-5,-1
Cc1cc(O)ccc1Nc1cc(-c2cccc(N(C)C)c2)ncn1,55*,0,1,.,11*,0,11*,11*
Cc1ccc(S(=O)(=O)Nc2ccc3c(c2)C(=O)N([C@@H](C)CO)C[C@@H](C)[C@@H](CN(C)C(=O)Nc2ccc(C(F)(F)F)cc2)OCCCC[C@@H](C)O3)cc1,7,0,1,.,.,.,.,.
COc1nc(N=C(N)N)nc2ccc(C)cc12,.,0,3,.,8.8*,-2,43*,2
CCN1C(=O)/C(=C2\C=Cc3ccccc3N2CC)SC1=S,4,.,.,-3,-4,.,.,.
Cc1noc(C)c1S(=O)(=O)Nc1ccc2c(c1)C(=O)N([C@@H](C)CO)C[C@H](C)[C@H](CN(C)Cc1ccc(Cl)c(Cl)c1)O2,5,0,2,.,.,.,.,.
CN1OC[C@@H]2CN(Cc3ccc4c(c3)OCO4)[C@H](c3ccc(-n4ccnc4)cc3)C[C@@H]21,.,0,.,.,-2,1,.,.
O=C(OCCc1ccccn1)c1cccc([N+](=O)[O-])c1,18,0,0,1,8.2*,-3,3,3
COc1ccc(-c2ccc([C@H]3[C@@H](CO)N4CCCCN(C(=O)c5ccc(F)cc5)C[C@@H]34)cc2)cc1,.,0,-2,.,.,.,.,.
CC(C)NC(=O)N(C)C[C@@H]1Oc2ncc(C#CC3CCCC3)cc2C(=O)N([C@@H](C)CO)C[C@H]1C,5,0,-3,.,.,.,.,.
COc1ccccc1CC(=O)N1CCC(CCC(=O)NC2CC2)CC1,-4,0,0,10,8.8*,-1,-3,1
SMILES,esBAF inh,FGF22 binding,AF4-AF9 inh,MITF TRPM1 HTS,SMARCA2 act,Wnt act,SMARCA2 conf,GAL4-VP16 Luc
O=C1CCCC2=C1C(c1ccco1)Nc1ccc3ccccc3c12 (stereo not drawn),22,.,.,-19,20*,.,8.3*,1
O=C(c1ccc(F)cc1)N1C[C@@H]2[C@H](c3ccccc31)[C@H](CO)N2Cc1ccc2c(c1)OCO2,-2,0,-1,.,.,.,.,.
c1ccc2[nH]c(-c3ccc4c(c3)OCO4)nc2c1,.,0,-2,.,8.1*,-1,22*,12*
Cn1cccc1/C=C(\C#N)C(N)=S,8,0,.,-16,-3,-3,.,.
Cc1ccc2cc(C#N)c(SCC(=O)NCC3CCCO3)nc2c1 (stereo not drawn),-5,.,.,7,1,.,.,.
O=C(O)C1CCN(C(=O)c2ccco2)CC1,11,0,-2,8,-3,-1,.,.
Cc1c(/C=C/C(=O)c2ccc(O)cc2)cnn1C,.,.,.,13,8.0*,?,14*,6.9*
Cc1ccc(/C=C(\C#N)c2nc3ccccc3[nH]2)s1,98*,.,.,50,10*,.,19*,11*
O=C(Nc1ccccn1)c1ccc2c(c1)OCCO2,-14,0,-5,52,11*,14,6,6.0*
COc1ccc(NC(=O)c2onc(C)c2Cl)cc1,46*,0,-1,47,10*,23,3,7.0*
COc1ccc2nc(-c3cccc(N)c3)[nH]c2c1,-30,.,.,58,2,3,.,.
O=C(C[C@@H]1C=C[C@H](NC(=O)c2cccc(F)c2)[C@@H](CO)O1)NCc1ccccc1,4,0,0,.,.,.,.,.
C[C@H]1CN([C@@H](C)CO)C(=O)c2cc(C3=CCCC3)cnc2O[C@@H]1CN(C)C(=O)NC1CCCC1,-3,0,-24,.,.,.,.,.
Cc1ccc(C(=O)Nc2nc3ccccc3c(=O)s2)cc1,11,.,.,49,17*,12,7,6.3*
CC(C)c1c(C(=O)Nc2ccccc2)c(-c2ccccc2)c(-c2ccc(F)cc2)n1CC[C@@H](O)C[C@@H](O)CC(=O)O,-18,-1,4,.,17*,5,13*,-1
CC(C)COC(=O)N(C)C[C@@H]1OCc2ccccc2-c2ccccc2C(=O)N([C@H](C)CO)C[C@H]1C,2,0,-1,.,.,.,.,.
O=C(C[C@H]1CC[C@@H]2[C@H](COC[C@H](O)CN2C(=O)Nc2cccc(F)c2)O1)NCCCN1CCOCC1,28,0,-2,.,.,.,.,.
Oc1ccc(NC(=S)N=Nc2c(O)[nH]c3ccccc23)cc1,65*,0,16,34,9.7*,?,4,15*
